Shown are actives, neighbours in structure and some others; about 0.9% of the full set was active somewhere.
gsp ag = agonists of gsp mutant (McCune-Albright syndrome); gsp mutant cells, cAMP HTRF, 30 min; Potency, µM (series often up to 76.9 µM), hits mostly activators; actives 0.13% (n = 340,000); AID 624287; active = well fitted activation curve with a large enough effect; inconclusive = small, poorly fitted or top-dose-only effect, or another doubt; inactive = no such curve, though single readings can be large or run the other way; cell line not stated here;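 note: phosphodiesterase inhibitor Ro 20-1724 added with compounds to block cAMP breakdown; nearly all actives have a fitted effect of over 60% in size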
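Cells stably selected in G418 were plated at 2000/well, grown 16-24 hr, then given compounds in DMSO with the PDE inhibitor […] (300 uM solution added) for 30 min at 37C; cAMP was read by HTRF.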
RXFP1 ag = agonists of human relaxin receptor RXFP1; Potency, µM (highest dose often 57.5 µM), actives largely listed as activators; Q9HBX9; actives 0.3% (n = 370,000); HEK293T-RXFP1 cAMP TR-FRET, 30 min; response scale: percent of porcine relaxin response, buffer zero; active = well fitted activation curve with a large enough effect; inconclusive = small, poorly fitted or top-dose-only effect; note: nearly all actives have a fitted effect of over 60% in size
Target sequence (Q9HBX9 whole entry, looked up): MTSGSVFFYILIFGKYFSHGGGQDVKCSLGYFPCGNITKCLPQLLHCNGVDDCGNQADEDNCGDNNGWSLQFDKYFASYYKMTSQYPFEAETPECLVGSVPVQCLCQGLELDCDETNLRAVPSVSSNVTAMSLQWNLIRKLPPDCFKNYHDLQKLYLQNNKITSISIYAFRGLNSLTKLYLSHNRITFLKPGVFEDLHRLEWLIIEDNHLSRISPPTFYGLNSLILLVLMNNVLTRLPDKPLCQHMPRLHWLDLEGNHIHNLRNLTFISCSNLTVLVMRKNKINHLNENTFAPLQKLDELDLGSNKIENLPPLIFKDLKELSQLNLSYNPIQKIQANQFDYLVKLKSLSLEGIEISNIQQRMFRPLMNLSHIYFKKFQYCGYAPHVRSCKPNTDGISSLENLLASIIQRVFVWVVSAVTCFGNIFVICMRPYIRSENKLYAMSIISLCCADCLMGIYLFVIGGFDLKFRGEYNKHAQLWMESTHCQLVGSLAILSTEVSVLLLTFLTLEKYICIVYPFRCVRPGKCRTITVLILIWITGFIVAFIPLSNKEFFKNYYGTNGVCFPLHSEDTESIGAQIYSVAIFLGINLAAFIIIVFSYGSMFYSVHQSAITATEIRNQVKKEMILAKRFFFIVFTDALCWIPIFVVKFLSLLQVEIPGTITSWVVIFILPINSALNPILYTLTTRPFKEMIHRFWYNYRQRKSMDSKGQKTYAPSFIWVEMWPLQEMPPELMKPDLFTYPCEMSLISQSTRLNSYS
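Agonist response is measured as cAMP accumulation in an RXFP1-transfected HEK293T line under PDE4 inhibition. Values are scaled between buffer-only and 29 nM porcine relaxin, and EC50s come from standard Hill equation fits.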
RXFP1 antagonist = RXFP1 (human) relaxin receptor antagonism. actives 0.59% (n = 350,000). HEK293-RXFP1, relaxin-stimulated cAMP HTRF, 30 min; stronger effect = lower value. activity change, negative = inhibition, % at 57.5 µM. Q9HBX9. AID 1259400;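 active = activity change of -60% or lower, but not beyond a set lower limit; inconclusive = change between -60% and -40%, or beyond the set limit; inactive = change above -40%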
gsp antag = antagonizes gsp, the McCune-Albright syndrome mutation | gsp-mutant cells, cAMP HTRF, 30 min | Potency, µM (top dose mostly 76.9 µM), most hits filed as inhibitors | actives 0.4% (n = 340,000); calls by dose curve; cell line not stated here;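 note: intracellular cAMP measured with PDE inhibitor Ro 20-1724 present during compound exposure; nearly all actives have a fitted effect of over 65% in size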
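Cells, 2000/well, grown 16–24 h in DMEM 10% FBS with 0.5 mg/ml G418, then compounds plus […] (300 uM addition stock), 30 min at 37C. cAMP read by HTRF (cAMP-d2 and anti-cAMP antibody-K in lysis buffer) after 30 min RT.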
Each line names hits and unclear results; the compound was inactive in the other large screens; ! = a repeat was not active.

O=c1cc(-c2ccccc2)[nH]n1-c1ccccc1	RXFP1 antagonist -73 (no result: RXFP1 ag)
COc1ccc(CC(=O)Nc2ccc3nc(Nc4cccc(Cl)c4)cc(C)c3c2)cc1	none (no result: gsp ag, RXFP1 antagonist, gsp antag)
O=C(O)CCN1C(=O)/C(=C/c2cn(-c3ccccc3)nc2-c2cccs2)SC1=S	gsp antag 35µM
C[C@H]1O[C@@H](O[C@H]2CC[C@@]3(C)[C@H](CC[C@@H]4[C@@H]3C[C@@H](O)[C@]3(C)[C@@H](C5=CC(=O)OC5)CC[C@]43O)C2)C[C@H](O)[C@@H]1O[C@H]1C[C@H](O)[C@H](O[C@H]2C[C@H](O)[C@H](O[C@@H]3O[C@H](CO)[C@@H](O)[C@H](O)[C@H]3O)[C@@H](C)O2)[C@@H](C)O1	none (no result: gsp ag, RXFP1 ag, gsp antag)
CCC(=O)OCCNc1cc(Sc2nccn2C)c2nonc2c1[N+](=O)[O-]	RXFP1 antagonist -90
COc1ccc(CNC(=O)c2ccc3c(=O)n(CCCN4CCCC4=O)c(=S)[nH]c3c2)cc1	RXFP1 antagonist -116
CCCN1CCc2c(sc(NC(=O)CCS(=O)(=O)c3ccccc3)c2C(N)=O)C1	gsp ag inconclusive
C=CCn1c(SCC(=O)NC2CCCC2)nc2scc(-c3ccco3)c2c1=O	RXFP1 antagonist -62
O=C(Nc1ccc(OC(F)F)cc1)c1ncc(Cl)c(Cl)c1Cl	gsp antag 11µM
CCOC(=O)C1CCN(C(=O)Cn2nc(C)n3c(cc4sccc43)c2=O)CC1	none (no result: gsp ag, gsp antag)
Cn1c2c(c(=O)n3ncnc13)CCCC2	RXFP1 ag 22µM
CCOC(=O)c1c(C)n(-c2ccccc2)c2ccc(OC(=O)COc3ccc(Cl)cc3)cc12	none (no result: gsp ag, gsp antag)
Cc1ccc(S(=O)(=O)C(C#N)c2nc3ccccc3nc2N2CC(C)OC(C)C2)cc1C (stereo unspecified)	gsp antag 40µM
CCOc1ccccc1NC(=O)c1nc(S(=O)(=O)Cc2cccc(C)c2)ncc1Cl	gsp ag inconclusive
COc1ccc(CSCC(=O)Nc2ccc(S(=O)(=O)N3CCCCCC3)cc2)cc1	none
CCCOc1ccc(C(=O)Nc2ccc3oc(-c4ccc(N(C)C)cc4)nc3c2)cc1	RXFP1 ag 3.16µM (no result: gsp ag, gsp antag)
CCOCc1cc(CN2CCN(c3cccc(Cl)c3)CC2)c(O)c2ncccc12	none (no result: gsp ag, gsp antag)
O=C(Nc1ccc([N+](=O)[O-])cc1)Nc1ccc(OC(F)F)c(Cl)c1	RXFP1 antagonist inconclusive, gsp antag 39.8µM
COc1ccc(-n2ccn3c(CC(C)(C)CC(=O)O)nnc3c2=O)cc1	none (no result: gsp ag, RXFP1 antagonist, gsp antag)
C[n+]1c2n(c3ccccc31)N=C(c1cc(C(C)(C)C)c(O)c(C(C)(C)C)c1)CS2	RXFP1 antagonist -85.5
CCc1ccccc1S(=O)(=O)Cc1ccc(C(=O)NCCc2ccc(Cl)cc2)o1	none (no result: gsp ag, RXFP1 antagonist, gsp antag)
COc1ccc(C(=O)NCCn2cc(SCc3c(F)cccc3Cl)c3ccccc32)cc1	none (no result: gsp ag, RXFP1 antagonist, gsp antag)
Cc1ccc(C)c(NC(=O)c2ccc3c(c2)N(Cc2ccc(F)cc2)C(=O)CS3=O)c1 (stereo unspecified)	none (no result: RXFP1 antagonist)
Cc1ccc(C)c(CSc2c(C(C)C)cnc3c2c(=O)n(C)c(=O)n3C)c1	none (no result: gsp ag, gsp antag)
Cc1ccccc1OCC(=O)Nc1ccc2nc(SCC(=O)N3CCCC3)sc2c1	RXFP1 antagonist -86 (no result: gsp ag, gsp antag)
COc1ccc(OC)c(/C=C2\SC(=S)N(NS(=O)(=O)c3ccccc3)C2=O)c1	gsp ag inconclusive, gsp antag 17.8µM
COC(=O)c1ccccc1N=Nc1c(N)n[nH]c1N	none
CC(C)CN(C(=O)CSc1nncn1-c1ccccc1)c1c(N)n(CC(C)C)c(=O)[nH]c1=O	RXFP1 antagonist -60
Cc1cccc(-n2c(-c3csc(C(C)C)c3)n[nH]c2=S)c1	RXFP1 antagonist -71
COc1ccc(OCCNC(=O)C(Cc2c[nH]c3ccccc23)NC(C)=O)cc1 (stereo unspecified)	gsp ag 10µM
O=C(Cn1cc(C(=O)C2CC2)c2ccccc21)Nc1ccc(Br)cc1	RXFP1 ag 20µM (no result: gsp ag, gsp antag)
Clc1ccccc1N=C1NN=C(c2cccs2)CS1	RXFP1 antagonist -83
Cc1ccc(C)c(N2CCN(C(=O)c3cc4c(C)nc5ccccc5c4o3)CC2)c1	gsp antag inconclusive
CCC(C)n1c(=N)c(C(=O)NC2CCCCC2)cc2c(=O)n3cc(C)ccc3nc21 (stereo unspecified)	none (no result: gsp ag, RXFP1 antagonist, gsp antag)
COc1ccc(NC(=O)CSCC(=O)Nc2ccc(S(=O)(=O)N3CCCCC3)cc2)cc1	RXFP1 antagonist -64
Nc1ncnc2c1ncn2C1OC(CO)C(O)C1O (stereo unspecified)	RXFP1 ag 14µM
Cc1ccc(C)c(OCCC(=O)OCC(=O)NCCNC(=O)COC(=O)CCOc2cc(C)ccc2C)c1	RXFP1 antagonist -62.0
COC(=O)c1sccc1S(=O)(=O)N(CC(=O)Nc1ccccc1C)c1ccc(Cl)cc1	none (no result: gsp ag, gsp antag)
Cc1ccc(S(=O)(=O)N2CCCC(C)C2)cc1 (stereo unspecified)	none
Cc1ccc(S(=O)(=O)N2CCOCC2)cc1NC(=O)c1cc([N+](=O)[O-])ccc1N1CCOCC1	gsp ag 11µM
O=C1/C(=C/c2ccncc2)Oc2cc(OS(=O)(=O)c3ccccc3)ccc21	RXFP1 antagonist -82
Cc1ccc(C)c(NC(=O)C(=O)NCC(c2cccnc2)N2CCN(c3ccc(F)cc3)CC2)c1 (stereo unspecified)	none (no result: gsp ag, gsp antag)
CC1C(c2ccc3c(c2)OCO3)c2cc3c(cc2OC1N1CCOCC1)OCO3 (stereo unspecified)	RXFP1 antagonist -73 (no result: RXFP1 ag)
Cc1ccc2nc(Cl)c(C3CC(c4cccs4)=NN3S(C)(=O)=O)cc2c1 (stereo unspecified)	none
Cc1cccc(-n2c(-c3ccco3)n[nH]c2=S)c1	gsp ag 6.3µM
C#Cc1ccc(-c2ccccc2F)cc1	none (no result: gsp ag, RXFP1 ag, gsp antag)
Fc1ccccc1N=C1NN=C(c2ccccc2)CS1	none
CC1CCCCN1CCCNC(=O)c1ccc2c(c1)sc1nc(-c3ccc(F)cc3)cn12 (stereo unspecified)	none (no result: gsp ag, gsp antag)
N#Cc1c(-c2ccc(Cl)cc2)cc(-c2cccs2)nc1SCC(=O)O	gsp ag inconclusive, gsp antag 10µM
CCOc1ccc(NC(=O)CCCc2nc(-c3cccc(OC)c3)no2)cc1	none (no result: gsp ag, gsp antag)
O=C(O)CN1C(=O)/C(=C2\C(=O)N(Cc3ccccc3Cl)c3ccccc32)SC1=S	none
CCCCCCCCNc1ncnc2ccccc12	gsp antag 0.89µM
COCCNC(=S)N1CCN(c2nc(-c3ccc(F)cc3)cs2)CC1	gsp antag inconclusive
CCc1cccc(C)c1NC(=O)CSc1nnc(CCCOc2ccc(Cl)cc2Cl)n1C	gsp antag 10µM
O=C(CCCSc1ccc(Cl)cc1)Nc1cc(S(=O)(=O)N2CCOCC2)ccc1O	gsp antag 32µM
CCOC(=O)C1C(=O)Oc2ccc3ccccc3c2C1C1CCOC1=O (stereo unspecified)	gsp antag 50µM (no result: RXFP1 antagonist)
CCCOc1ccc(/C=N/NC(=O)c2nnn(-c3nonc3N)c2-c2cccs2)cc1OC	gsp antag 31.6µM
Cc1cccc(N2CCN(C(=O)C3CCN(C(=O)c4cc5sccc5n4C)CC3)CC2C)c1 (stereo unspecified)	RXFP1 antagonist -65 (no result: gsp ag, gsp antag)
O=[N+]([O-])c1ccc(N=Nc2c(Cl)cc(O)cc2Cl)cc1	gsp antag 15.8µM
Cc1ccc(/C=N/n2c(COc3ccccc3)n[nH]c2=S)cc1	none
O=C(Nc1ccc(OC(F)F)c(Cl)c1)c1cccc(OC(F)F)c1	gsp antag 39.8µM
CC(C)n1nc(-c2cc3cc(O)ccc3[nH]2)c2c(N)ncnc21	none (no result: gsp ag, RXFP1 ag, gsp antag)
CN(C)Cc1c(C(=O)N/N=C/c2cccc(OCc3ccccc3)c2)nnn1-c1nonc1N	gsp antag 50.1µM
CCCCCCCCCCCCCCCC[N+](C)(C)CC	RXFP1 antagonist -86.8 (no result: gsp ag)
CC(C)c1ccc(NC(=O)Cn2cc(S(=O)(=O)N3CCN(c4ccccc4F)CC3)c3ccccc3c2=O)cc1	none (no result: gsp ag, RXFP1 antagonist, gsp antag)

Assay outcomes deposited in PubChem BioAssay by National Center for Advancing Translational Sciences (NCATS).
